For 9 molecules, Potency and outcome results are on record in PubChem BioAssay (Tox21).

A short description of assay [1]: qHTS assay for small molecules that induce genotoxicity in human embryonic kidney cells expressing luciferase-tagged ATAD5 (AID 651632). Also: nearly all actives have a fitted effect of over 15% in size. To be noted: HEK293T ATAD5-luciferase induction, 16 h; series mostly up to 83.3 µM. The essentials:
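ATAD5-luc HEK293T, 2,000 cells/well; cpd or DMSO pin-transferred; 16 hr, 37C/5% CO2; Amplite 30 min RT; luminescence.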
(In qHTS, concentration-response curves come from the screen itself.)

Assay [2] can be described thus: qHTS assay for small molecules that induce genotoxicity in human embryonic kidney cells expressing luciferase-tagged ATAD5 - cell viability (AID 651634; calls by dose curve; also: nearly all actives have a fitted effect of over 25% in size; also: potency is read from the fitted curve at half-maximal effect). To be noted: HEK293T ATAD5-luc cells viability, CellTiter-Fluor, 15.5 h; series mostly up to 83.3 µM. The essentials: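 Fluorescence from CellTiter-Fluor, reporting protease activity within live cells, served as the viability read-out. HEK293T cells carrying luciferase-tagged ATAD5 had been treated with compound for 15.5 hr at 37C.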

Assay [3] in a line: qHTS assay to test for compound auto fluorescence at 590 nm (red) in HepG2 cells (AID 720674). To be noted: HepG2 autofluorescence, red 540/590 nm, 1 h; series mostly up to 91.3 µM. The method in brief:
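Compound auto-fluorescence is scored relative to Rose Bengal sodium, measured at 540/590 nm in live HepG2 cultures after 1 hr compound contact (37 C, 5% CO2).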

A short description of assay [4]: qHTS assay to test for compound auto fluorescence at 535 nm (green) in HepG2 cells (AID 720675). Conditions: green autofluorescence 485/535 nm, 1 h; series mostly up to 91.3 µM.
A short description of assay [5]: qHTS assay to test for compound auto fluorescence at 460 nm (blue) in HEK293 cells (AID 720678). To be noted: blue autofluorescence 405/460 nm; series mostly up to 91.3 µM. The essentials: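 HEK293, 2,000 cells/well, 10% dialyzed FBS; attach 4-5 hr 37C; pin compound or DMSO; o/n 37C/5% CO2; fluorescence 405/460 nm; triamterene-equivalent units.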
The nature of assay [6]: qHTS assay to test for compound auto fluorescence at 590 nm (red) in HEK293 cells (AID 720679). Conditions: red autofluorescence 540/590 nm; series mostly up to 91.3 µM. The essentials: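 Intensity at 540nm excitation and 590nm emission is reported as Rose Bengal sodium-equivalent autofluorescence. Measurements followed overnight exposure (37C, 5% CO2) of HEK293 cells, 2,000 per well, to 23 nL compound.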

A short description of assay [7]: qHTS assay to test for compound auto fluorescence at 535 nm (green) in HEK293 cells (AID 720680). Conditions: green autofluorescence 485/535 nm; series mostly up to 91.3 µM.
The nature of assay [8]: qHTS assay to test for compound auto fluorescence at 460 nm (blue) in HEK293 cell free culture (AID 720681). Conditions: cell-free medium, autofluorescence 405/460 nm (blue); series mostly up to 91.3 µM. The essentials:
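Test compounds were pinned into cell-free culture medium (DMEM with 10% FBS) and fluorescence was read directly at Ex/Em 405/460 nm. Signals were expressed as fluorescence equivalents of triamterene, with DMSO vehicle as control.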

Assay [9] in a line: qHTS assay to test for compound auto fluorescence at 535 nm (green) in HEK293 cell free culture (AID 720682). Conditions: cell-free medium, green autofluorescence 485/535 nm, stronger effect = higher value; series mostly up to 91.3 µM. The method in brief: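 Each library compound, or DMSO control, is added by pintool to medium alone, comprising DMEM and 10% FBS. Emission at 535 nm following 485 nm excitation is quantified against fluorescein.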

Assay [10] is described as follows: qHTS assay to test for compound auto fluorescence at 590 nm (red) in HEK293 cell free culture (AID 720683). To be noted: cell-free medium autofluorescence, Ex540/Em590 red; series mostly up to 91.3 µM. The method in brief:
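Tox21 10K library compounds were pinned into cell-free DMEM with 10% FBS and fluorescence was read at excitation 540 nm. Activity is expressed as Rose Bengal sodium equivalency.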

Assay [11] can be described thus: qHTS assay to test for compound auto fluorescence at 460 nm (blue) in HepG2 cell free culture (AID 720685). To be noted: Cell-free culture medium, blue autofluorescence 405/460 nm; series mostly up to 91.3 µM. The method in brief: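 Compound (23 nL) or DMSO pinned into cell-free MEM with 10% FBS; blue fluorescence read at 405/460 nm excitation/emission, expressed as auto-fluorescence equivalency to triamterene.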

The nature of assay [12]: qHTS assay to test for compound auto fluorescence at 535 nm (green) in HepG2 cell free culture (AID 720686). To be noted: Cell-free medium, green autofluorescence 485/535 nm; series mostly up to 91.3 µM.
Assay [13] can be described thus: qHTS assay to test for compound auto fluorescence at 460 nm (blue) in HepG2 cells (AID 720687). To be noted: autofluorescence 405/460 nm, 1 h; series mostly up to 91.3 µM. The essentials:
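Cells (2,000/well in MEM with 10% FBS) attached overnight at 37 C, then were exposed to compound or DMSO for 1 hr at 37 C, 5% CO2. Fluorescence read at Ex/Em 405/460 nm, expressed as triamterene-equivalent signal.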

For assay [14], the target named is Glucocorticoid receptor (Homo sapiens) (UniProt P04150). Nature of the assay: qHTS assay to identify small molecule agonists of the glucocorticoid receptor (GR) signaling pathway (AID 720691; active = well fitted activation curve with a large enough effect in the signal ratio in the repeat runs, not every such curve was filed as active; the % refers to the signal ratio). Conditions: GR-bla HeLa, beta-lactamase reporter ratio, 18 h; series mostly up to 62.4 µM. The essentials:
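Fluorescence intensity from LiveBLAzer B/G FRET substrate (2 h, room temperature) reports beta-lactamase expression driven by the glucocorticoid response element in GR-bla HeLa cells after 18 h compound exposure at 37 C.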

Assay [15] shares this target. Nature of the assay: qHTS assay to identify small molecule antagonists of the glucocorticoid receptor (GR) signaling pathway (AID 720692; active = well fitted inhibition curve with a large enough effect in the signal ratio in the repeat runs, not every such curve was filed as active; the % refers to the signal ratio; also: potency is read from the fitted curve at half-maximal effect). To be noted: GR-bla HeLa, beta-lactamase FRET ratio, dexamethasone-stimulated, 18 h; series mostly up to 58.5 µM. The essentials: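 HeLa GR-bla cells; cmpd + dex 5 nM final, 18 h 37 C; LiveBLAzer B/G FRET substrate 2 h RT; fluorescence intensity read. Antagonist mode, qHTS.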

Assay [16] is described as follows: qHTS assay for small molecule disruptors of the mitochondrial membrane potential - cell viability (AID 720634; calls by dose curve; also: nearly all actives have a fitted effect of over 20% in size; also: potency is read from the fitted curve at half-maximal effect). Conditions: HepG2 viability, ATP luminescence (CellTiter-Glo), 1 h; series mostly up to 83.2 µM. The method in brief: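 Cells: HepG2, 2,000/well, attached overnight. Compound 1 hr, 37 C/5% CO2. +m-MPI dye, +CellTiter-Glo 30 min RT. Readout: luminescence (ATP).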

Assay [17] in a line: qHTS assay to test for compound auto fluorescence at 590 nm (red) in HepG2 cell free culture (AID 720684). To be noted: cell-free medium autofluorescence, red 540/590 nm; series mostly up to 91.3 µM. The essentials:
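Red fluorescence (540 nm excitation, 590 nm emission) was measured after compound transfer into cell-free MEM supplemented with 10% FBS. Values are equivalencies against Rose Bengal sodium.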

The nature of assay [18]: qHTS assay for small molecule disruptors of the mitochondrial membrane potential (AID 720635). Also: potency is read from the fitted curve at half-maximal effect. Conditions: HepG2 mitochondrial membrane potential, Mito-MPS dye ratio; series mostly up to 83.2 µM. The essentials:
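HepG2 cells (2,000/well) attached overnight at 37C, then took compound for 1 hr at 37C, 5% CO2. Mito-MPS dye was added for 30 min; fluorescence was read at 490/535 nm (monomers) and 540/590 nm (aggregates).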

Records with an inconclusive call do not appear. The source made the active and inactive calls. Unless noted, calls follow the shape of the dose curve; as a rule, active = well fitted curve in the direction sought with a large enough effect in the repeat runs; inconclusive = weak or mixed curves; inactive = no such curve, though single readings can be large; an effect the other way counts as inactive or inconclusive.

Chain of Glucocorticoid receptor (Homo sapiens) (P04150 whole entry, looked up): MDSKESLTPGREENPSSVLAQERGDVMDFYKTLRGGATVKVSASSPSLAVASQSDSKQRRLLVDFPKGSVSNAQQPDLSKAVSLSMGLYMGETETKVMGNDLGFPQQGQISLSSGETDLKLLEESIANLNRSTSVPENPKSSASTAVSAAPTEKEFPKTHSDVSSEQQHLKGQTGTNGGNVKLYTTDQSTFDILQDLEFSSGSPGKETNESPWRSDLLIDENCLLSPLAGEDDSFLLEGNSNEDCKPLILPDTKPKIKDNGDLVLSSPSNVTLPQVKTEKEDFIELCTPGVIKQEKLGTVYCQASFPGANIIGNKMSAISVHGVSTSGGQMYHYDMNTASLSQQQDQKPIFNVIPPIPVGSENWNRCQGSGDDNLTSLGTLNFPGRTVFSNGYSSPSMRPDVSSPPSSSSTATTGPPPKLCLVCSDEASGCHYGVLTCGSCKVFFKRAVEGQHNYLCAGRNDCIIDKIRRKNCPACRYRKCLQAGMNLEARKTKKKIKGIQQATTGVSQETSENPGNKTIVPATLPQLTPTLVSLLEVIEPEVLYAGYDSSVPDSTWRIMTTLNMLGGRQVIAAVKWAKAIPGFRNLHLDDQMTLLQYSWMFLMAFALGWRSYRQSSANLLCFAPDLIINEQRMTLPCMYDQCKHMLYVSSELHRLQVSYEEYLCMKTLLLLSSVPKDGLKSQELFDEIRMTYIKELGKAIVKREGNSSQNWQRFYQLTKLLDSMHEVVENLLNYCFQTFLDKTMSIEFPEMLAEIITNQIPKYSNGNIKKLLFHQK

`CC(N)CN` (centres undefined): the Potency entry in assay [1], in assay [2], in assay [5], in [8], in assay [11] and in [13] was “inactive” throughout. Besides, the Potency result in [14] and in [15] was “inactive” each time. The result in assay [3], in [4], in [6], in [7], in assay [9] and in assay [10] was inactive. Besides, the molecule was classed as inactive in [12].

For `O=C(CCC1CCN(Cc2ccccc2)CC1)c1ccc2c(c1)NCCCC2`, the Potency entry in assay [1], in assay [2], in assay [16], in assay [5], in assay [8] and in assay [11] was “inactive” each time. For the same molecule, the Potency entry in [13] was “inactive”. Besides, the molecule was called inactive in assay [3], in [4], in assay [6], in assay [7], in assay [9] and in [10]. Further, the molecule was called inactive in assay [17] and in assay [12].

On to `c1cc[c]([Bi]([c]2ccccc2)[c]2ccccc2)cc1`, for which the Potency entry in [1], in assay [2], in [5], in assay [8], in assay [11] and in [13] was “inactive” throughout. Besides, the Potency entry in assay [14] was “inactive”. Moreover, the figures for the Potency in assay [18] and in assay [15] were 24.3 µM (active) and 19.5 µM (active), respectively. The outcome in assay [3], in assay [4], in assay [6], in assay [7], in assay [9] and in assay [10] was inactive. Further, the call in assay [17] and in [12] was inactive.

On to `Cc1ccc(Nc2nccc(N(C)c3ccc4c(C)n(C)nc4c3)n2)cc1S(N)(=O)=O`, for which the Potency entry in assay [1], in [16], in assay [5], in assay [8], in assay [11] and in [13] was “inactive” throughout. In addition, the Potency was 26.6 µM (active) in assay [2] and 0.75 µM (active) in assay [18]. The molecule was called inactive in [3], in assay [4], in [7], in assay [9] and in assay [12].

Consider `CSc1ccc(Oc2ccc(S(N)(=O)=O)cc2CN(C)C)cc1C`, for which the Potency result in [1], in assay [5], in [8], in assay [11], in assay [13] and in [14] was “inactive” throughout. The Potency entry in assay [15] is “inactive”. The molecule was classed as inactive in assay [3], in [6], in assay [7], in [9], in assay [17] and in [12].

Regarding `C1COCO1`, the Potency entry in [1], in assay [2], in assay [16], in assay [5], in assay [8] and in assay [11] was “inactive” in each case. Moreover, the Potency result in assay [13], in assay [14] and in assay [15] was “inactive” in each case. Also, the call in [3], in assay [4], in [6], in assay [9], in assay [10] and in [17] was inactive. Further, the call in assay [12] was inactive.

As for `O=C(CCCN1CCN(c2ccc(F)cc2)CC1)NC1c2ccccc2CSc2ccccc21` (centres undefined), the Potency result in assay [1], in [16], in [5], in assay [8], in assay [11] and in assay [13] was “inactive” in each case. Moreover, the Potency entry in assay [14] and in assay [15] was “inactive” each time. The molecule was called inactive in assay [3], in [4], in assay [6], in [7], in assay [9] and in assay [10]. Further, the result in assay [12] was inactive.

Consider `Nc1ccc(Cl)cc1[N+](=O)[O-]`, for which the Potency entry in assay [1], in assay [16], in assay [5], in assay [8], in assay [11] and in [13] was “inactive” throughout. In assay [18], the Potency is 53.9 µM (active). Moreover, the molecule was classed as inactive in assay [3], in [4], in assay [6], in assay [7], in [9] and in [17]. In addition, in [12], the outcome was inactive.

Regarding `COCCOC(=O)C1=C(C)NC(C)=C(C(=O)OC/C=C/c2ccccc2)C1c1cccc([N+](=O)[O-])c1` (centres undefined), the Potency result in assay [1], in assay [2], in assay [5], in assay [8], in [11] and in assay [13] was “inactive” in each case. Also, the Potency result in assay [14] is “inactive”. Besides, the Potency in [16] is 9.44 µM (active); in [18] it was 10.6 µM (active); in assay [15], 10.7 µM (active). Also, the call in assay [3], in assay [4], in assay [6], in [9], in [10] and in [12] was inactive.
